Test results reported in PubChem BioAssay (NCATS).
Records with an inconclusive call do not appear. Where a call stands in place of a potency, no number is given. A number with no mark means an inactive call. Active and inactive are the calls of the source. Calls follow the shape of the dose curve; as a rule, active = well fitted curve in the direction sought with a large enough effect; inconclusive = small, poorly fitted or top-dose-only effect, or another doubt; inactive = no such curve, though single readings can be large; an effect the other way counts as inactive or inconclusive.

Columns and labels:
[1] = Quantitative highthroughput screen to assess conditional lethalithy of NOMO1 cells grown in RPMI1640 with untreated serum (RPMI+s) (AID 1963876); conditions: NOMO1 AML cells in RPMI+serum, CellTiter-Glo viability, 48 h; series mostly up to 45.8 µM; also: nearly all actives have a fitted effect of over 35% in size; also: potency is read from the fitted curve at half-maximal effect
How it was run: (§1)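 Each medium arm—HPLM with 10% dialyzed FBS, or RPMI1640 with 5 mM glucose and 10% untreated or dialyzed FBS—was screened against an 11-point, 3-fold compound titration for 48 h at 37 °C, with CellTiter-Glo luminescence as endpoint.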

[2] = Quantitative highthroughput screen to assess conditional lethalithy of NOMO1 cells grown in RPMI1640 with dialyzed fetal bovine serum (RPMI+ds) (AID 1963877); conditions: NOMO1 in RPMI+dialyzed FBS viability, ATP luminescence, 48 h; series mostly up to 45.8 µM; also: nearly all actives have a fitted effect of over 30% in size; also: potency is read from the fitted curve at half-maximal effect
How it was run: as §1

[3] = Quantitative highthroughput screen to assess conditional lethalithy of NOMO1 cells grown in Human Plasma-Like Medium with dialyzed fetal bovine serum (HPLM+ds) (AID 1963878); conditions: NOMO1 AML cells in HPLM+ds, CellTiter-Glo viability, 48 h; series mostly up to 45.8 µM; also: nearly all actives have a fitted effect of over 35% in size; also: potency is read from the fitted curve at half-maximal effect
How it was run: as §1

[4] = Quantitative highthroughput screen to assess conditional lethalithy of P12 Ichikawa cells grown in Human Plasma-Like Medium with dialyzed fetal bovine serum (HPLM+ds) (AID 1963879); conditions: ATP luminescence, 48 h; Potency: viability; series mostly up to 45.8 µM; also: nearly all actives have a fitted effect of over 35% in size; also: potency is read from the fitted curve at half-maximal effect
How it was run: as §1

[5] = Quantitative highthroughput screen to assess conditional lethalithy of P12 Ichikawa cells grown in RPMI1640 with dialyzed fetal bovine serum (RPMI+ds) (AID 1963880); conditions: ATP luminescence, 48 h; Potency: P12-Ichikawa viability; series mostly up to 45.8 µM; also: nearly all actives have a fitted effect of over 35% in size; also: potency is read from the fitted curve at half-maximal effect
How it was run: as §1

[6] = Quantitative highthroughput screen to assess conditional lethalithy of P12 Ichikawa cells grown in RPMI1640 with untreated serum (RPMI+s) (AID 1963881); conditions: ATP luminescence, 48 h; Potency: viability; series mostly up to 45.8 µM; also: nearly all actives have a fitted effect of over 35% in size; also: potency is read from the fitted curve at half-maximal effect
How it was run: as §1

[7] = Quantitative highthroughput screen to assess conditional lethalithy of SEM cells grown in Human Plasma-Like Medium with dialyzed fetal bovine serum (HPLM+ds) (AID 1963882); conditions: SEM B-ALL cells in HPLM+ds, CellTiter-Glo viability, 48 h; series mostly up to 45.8 µM; also: nearly all actives have a fitted effect of over 35% in size; also: potency is read from the fitted curve at half-maximal effect
How it was run: as §1

[8] = Quantitative highthroughput screen to assess conditional lethalithy of SEM cells grown in RPMI1640 with dialyzed fetal bovine serum (RPMI+ds) (AID 1963884); conditions: SEM B-ALL cells, RPMI+dialyzed FBS, CellTiter-Glo viability, 48 h; series mostly up to 45.8 µM; also: nearly all actives have a fitted effect of over 35% in size; also: potency is read from the fitted curve at half-maximal effect
How it was run: as §1

[9] = Cellular viability qHTS for adrenocortical cancer (ACC) cell line SW-13 (AID 1963989); conditions: SW-13 ACC cells viability, CellTiter-Glo, 48 h; activity (max response): active compounds read low;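 also: cells grown in serum-free medium with ITS supplement; nearly all actives have a fitted effect of over 65% in size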
How it was run: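 48 h treatment, SW-13 in ITS/DMEM serum-free; doses up to 46 uM; readout CellTiter-Glo luminescence; curve fit four-parameter logistic.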

[10] = Cellular viability qHTS for adrenocortical cancer (ACC) cell line NCI-H295R (AID 1963990); conditions: CellTiter-Glo ATP luminescence, 48 h; series mostly up to 46.1 µM; also: nearly all actives have a fitted effect of over 60% in size
How it was run: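 Compound titrations (up to 46 uM final) are applied to NCI-H295R cultures for 48 h at 37C. Viable cell number is estimated by CellTiter-Glo signal, normalised to DMSO and doxorubicin controls.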

[11] = Quantitative highthroughput screen to assess conditional lethalithy of SEM cells grown in RPMI1640 with unreated serum (RPMI+s) (AID 1963883); conditions: SEM B-ALL cells, CellTiter-Glo viability, 48 h; series mostly up to 45.8 µM; also: nearly all actives have a fitted effect of over 35% in size; also: potency is read from the fitted curve at half-maximal effect
How it was run: as §1

SMILES | Potency [1] | Potency [2] | Potency [3] | Potency [4] | Potency [5] | Potency [6] | Potency [7] | Potency [8] | activity (max response) [9] [%] | Potency [10] | Potency [11]
CNC(=O)c1ccc(N2C(=S)N(c3ccc(C#N)c(C(F)(F)F)c3)C(=O)C2(C)C)cc1F | inactive | inactive | inactive | inactive | inactive | inactive | inactive | inactive | -1.24 | inactive | –
CC1(C)S[C@H]2[C@H](NC(=O)[C@@H](N)c3ccc(O)cc3)C(=O)N2[C@@H]1C(=O)O | 8330 nM (active) | 9350 nM (active) | 5260 nM (active) | 7430 nM (active) | 5900 nM (active) | 8330 nM (active) | 16600 nM (active) | inactive | – | – | –
OC[C@H]1O[C@@H](Oc2ccc(O)cc2)[C@H](O)[C@@H](O)[C@H]1O | inactive | inactive | inactive | inactive | inactive | inactive | inactive | inactive | – | – | –
CC[C@@H]1C=C(C)C[C@H](C)C[C@H](OC)[C@H]2O[C@@](O)(C(=O)C(=O)N3CCCC[C@@H]3C(=O)O[C@H](C(C)=C[C@@H]3CC[C@H](Cl)[C@H](OC)C3)[C@H](C)[C@@H](O)CC1=O)[C@H](C)C[C@H]2OC | inactive | inactive | inactive | inactive | inactive | inactive | – | 1480 nM (active) | – | – | inactive
Cc1cc(C=c2sc3nc4ccccc4n3c2=O)c(C)n1-c1ccccc1 | inactive | inactive | inactive | inactive | inactive | – | inactive | inactive | – | – | inactive
COc1ccc(-c2cc(=O)c3c(O)cc(O[C@@H]4O[C@H](CO[C@@H]5O[C@@H](C)[C@H](O)[C@@H](O)[C@@H]5O)[C@@H](O)[C@H](O)[C@@H]4O)cc3o2)cc1O | inactive | inactive | inactive | inactive | inactive | inactive | inactive | inactive | – | – | –
Cc1cc(SCc2sc(-c3ccc(C(F)(F)F)cc3)nc2C)ccc1OCC(=O)O | inactive | inactive | inactive | inactive | inactive | inactive | – | – | – | inactive | –
COc1ccc2cc([S+]([O-])Cc3ncc(C)c(OC)c3C)nc2c1 | inactive | inactive | inactive | inactive | inactive | inactive | – | 935 nM (active) | – | – | inactive
CC=CC(=O)N(CC)c1ccccc1C | inactive | inactive | inactive | inactive | inactive | inactive | inactive | inactive | – | – | –
C[C@@H]1[C@H](C)CC[C@]2(C(=O)O)CC[C@]3(C)C(=CC[C@@H]4[C@@]5(C)CC[C@H](O)C(C)(C)[C@H]5CC[C@]43C)[C@@H]12 | inactive | inactive | inactive | inactive | inactive | inactive | inactive | inactive | – | – | –
C[C@@H]1CC=CC=CC=CC=C[C@@H](O[C@@H]2O[C@H](C)[C@@H](O)[C@H](N)[C@H]2O)C[C@@H]2O[C@](O)(C[C@@H](O)C[C@@H]3O[C@@H]3C=CC(=O)O1)C[C@H](O)[C@@H]2C(=O)O | inactive | inactive | inactive | inactive | inactive | inactive | – | inactive | – | – | inactive
OC(CN1CCN(c2cccc(Cl)c2)CC1)C(c1ccccc1)c1ccccc1 (stereo not drawn) | 935 nM (active) | 1050 nM (active) | 148 nM (active) | 132 nM (active) | 743 nM (active) | 935 nM (active) | – | 166 nM (active) | – | – | 148 nM (active)
CCc1cnn2c(NCc3ccc[n+]([O-])c3)cc(N3CCCC[C@@H]3CCO)nc12 | 118 nM (active) | 93.5 nM (active) | 105 nM (active) | 118 nM (active) | 118 nM (active) | – | 74.3 nM (active) | 59 nM (active) | – | – | 59 nM (active)
Cc1nn(C)c2c1C(c1ccc(C(F)(F)F)cc1)C(C#N)=C(N)O2 (stereo not drawn) | inactive | inactive | inactive | inactive | inactive | inactive | – | – | -18.7 | – | –
C[C@H]1C[C@H]2[C@@H]3CCC4=CC(=O)C=C[C@]4(C)[C@@H]3C(=O)C[C@]2(C)[C@@]1(O)C(=O)CO | inactive | inactive | inactive | inactive | inactive | inactive | – | 23500 nM (active) | – | – | 20900 nM (active)
C=C1[C@H](n2cnc3c(=O)[nH]c(N)nc32)C[C@H](O)[C@H]1CO | 18700 nM (active) | 3720 nM (active) | 4180 nM (active) | 2640 nM (active) | 1180 nM (active) | – | 187 nM (active) | – | – | – | 526 nM (active)
CC(C=CC(=O)NO)=C[C@@H](C)C(=O)c1ccc(N(C)C)cc1 | 2090 nM (active) | 1870 nM (active) | 1660 nM (active) | 1480 nM (active) | 1180 nM (active) | – | 590 nM (active) | 590 nM (active) | – | – | 662 nM (active)
CCC1=C(C)CN(C(=O)NCCc2ccc(S(=O)(=O)NC(=O)NC3CCC(C)CC3)cc2)C1=O (stereo not drawn) | inactive | inactive | inactive | inactive | inactive | inactive | inactive | inactive | -7.59 | – | –
COc1ccc(CCC(=O)Nc2nc3ccc(Cl)cc3s2)cc1OC | inactive | inactive | inactive | inactive | inactive | inactive | inactive | inactive | -11.7 | – | –
